Measurements published in PubChem BioAssay (Tox21).
Inconclusive results are not listed. The source made the active and inactive calls. Unless noted, the call rests on the fitted dose curve.

Assays:
[1] = qHTS assay to identify small molecule agonists of the sonic hedgehog signaling (Shh) pathway (AID 1259368);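 further: NIH/3T3-derived 3T3Gli1-Luc cells carrying a stable Gli1-driven firefly luciferase reporter; series mostly up to about 92 µM; nearly all actives have a fitted effect of over 15% in size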
Procedure, shortened: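 3T3Gli1-Luc (NIH/3T3 clone, stable Gli1-Luc); 4 hr pre-incubation, then cpd in DMSO 24 hr, 37 C/5% CO2; luciferase reagent 30 min RT; luminescence.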

[2] = qHTS assay to identify small molecule antagonists of the sonic hedgehog signaling (Shh) pathway (AID 1259369); further: nearly all actives have a fitted effect of over 45% in size
Procedure, shortened: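 3T3Gli1-Luc, conditioned-medium-stimulated, 24hr cpd, 37C/5% CO2; Gli1-driven firefly Luc luminescence after 30min RT with luciferase reagent. Cells plated 4hr before cpd.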

[3] = biological target: Estrogen receptor beta (Homo sapiens) (UniProt Q92731); assay: qHTS assay to identify small molecule agonists of the estrogen receptor beta (ER-beta) signaling pathway (AID 1259377; active means well fitted activation curve with a large enough effect in the signal ratio in the repeat runs, not every such curve was filed as active; the % refers to the signal ratio)
Procedure, shortened: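 Ratiometric beta-lactamase FRET read-out came after 2 h substrate loading at room temperature. It followed 16 h compound treatment at 37C of GripTite HEK293T cells carrying a UAS-bla reporter, plated in 2% charcoal-stripped FBS medium.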

[4] = qHTS assay to identify small molecule agonists of the androgen receptor (AR) signaling pathway in the presence of an antagonist - cell viability counter screen (AID 1259379; active means well fitted curve in the direction sought with a large enough effect in the repeat runs; an effect the other way counts as inactive or inconclusive;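 further: MDA-kb2 human breast cancer cells carrying an MMTV luciferase reporter; series mostly up to about 92 µM; nearly all actives have a fitted effect of over 25% in size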)
Procedure, shortened: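 Cells: MDA-kb2 (MMTV-luc, AR and GR elements), 3,000/well, 5 hr settle. Added: nilutamide 3.0uM final, then compounds (15 conc.). Incubation: 16 hr, 37C, no CO2. Read-out: CellTiter-Fluor, 1 hr, fluorescence.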

[5] = qHTS assay to identify small molecule antagonists of the estrogen receptor beta (ER-beta) signaling pathway - cell viability counter screen (AID 1259382; active means well fitted curve in the direction sought with a large enough effect in the repeat runs; an effect the other way counts as inactive or inconclusive; further: series mostly up to about 92 µM; nearly all actives have a fitted effect of over 55% in size)
Procedure, shortened: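 Cells: ER-beta-UAS-bla HEK293T, 2,000/well, 2% CS-FBS, 6 hr settle. Cpd + E2 (1nM final), 16 hr, 37C/5% CO2. Bla FRET substrate 2 hr RT, then CellTiter-Glo 30 min RT, luminescence.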

[6] = biological target: Estrogen receptor (Homo sapiens) (UniProt P03372); assay: qHTS assay to identify small molecule agonists of the estrogen receptor alpha (ER-alpha) signaling pathway in the presence of an antagonist (AID 1259383); further: top concentration of the series differs between compounds; nearly all actives have a fitted effect of over 15% in size
Procedure, shortened: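 VM7Luc4E2, endog. ER-alpha + 4×ERE-luc; charcoal-stripped FBS, phenol red-free, 5 d; 24hr plating; +10.0nM ICI-182,780 (final); cpds 15 conc, 22hr, 37C/5% CO2; ONE-Glo luminescence.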

[7] = qHTS assay to identify small molecule agonists or antagonists of the thyroid stimulating hormone receptor (TSHR) signaling pathway - wild type cell line counter screen (AID 1259384)
Procedure, shortened: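 Wild-type Hek293 cells, 800/well, 18 h at 37C, then compound with Ro20-1724 for 30 min RT. cAMP by HTRF (cAMP-d2/anti-cAMP cryptate), 1 h RT, fluorescence read. 15 concentrations, triplicates.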

[8] = biological target: Estrogen receptor beta (Homo sapiens) (UniProt Q92731); assay: qHTS assay to identify small molecule antagonists of the estrogen receptor beta (ER-beta) signaling pathway (AID 1259378; active means well fitted inhibition curve with a large enough effect in the signal ratio in the repeat runs, not every such curve was filed as active; the % refers to the signal ratio)
Procedure, shortened: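 ER-beta-UAS-bla HEK293T cells in 2% charcoal-stripped FBS medium treated with compound plus 1nM final 17-beta-estradiol for 16 hr at 37C. Beta-lactamase reporter read by FRET substrate fluorescence after 2 hours at room temperature.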

[9] = qHTS assay to identify small molecule agonists of the estrogen receptor beta (ER-beta) signaling pathway - cell viability counter screen (AID 1259380; active means well fitted curve in the direction sought with a large enough effect in the repeat runs; an effect the other way counts as inactive or inconclusive; further: nearly all actives have a fitted effect of over 30% in size)
Procedure, shortened: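 HEK293T ER-beta-UAS-bla; 2% CS-FBS; 6 hr pre-plate, 16 hr cpd at 37C/5% CO2; LiveBLAzer read first, then CellTiter-Glo 30 min RT, luminescence.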

[10] = biological target: Androgen receptor (Homo sapiens) (UniProt P10275); assay: qHTS assay to identify small molecule agonists of the androgen receptor (AR) signaling pathway in the presence of an antagonist (AID 1259381); further: nearly all actives have a fitted effect of over 15% in size
Procedure, shortened: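 MDA-kb2 cells, 3,000/well, rested 5hr at 37C/0% CO2 → nilutamide 3.0uM final or buffer → compounds, 15 conc. → 16hr at 37C → ONE-Glo, 30min RT → luminescence.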

Measured: Potency

Androgen receptor (Homo sapiens), sequence (P10275 whole entry, looked up): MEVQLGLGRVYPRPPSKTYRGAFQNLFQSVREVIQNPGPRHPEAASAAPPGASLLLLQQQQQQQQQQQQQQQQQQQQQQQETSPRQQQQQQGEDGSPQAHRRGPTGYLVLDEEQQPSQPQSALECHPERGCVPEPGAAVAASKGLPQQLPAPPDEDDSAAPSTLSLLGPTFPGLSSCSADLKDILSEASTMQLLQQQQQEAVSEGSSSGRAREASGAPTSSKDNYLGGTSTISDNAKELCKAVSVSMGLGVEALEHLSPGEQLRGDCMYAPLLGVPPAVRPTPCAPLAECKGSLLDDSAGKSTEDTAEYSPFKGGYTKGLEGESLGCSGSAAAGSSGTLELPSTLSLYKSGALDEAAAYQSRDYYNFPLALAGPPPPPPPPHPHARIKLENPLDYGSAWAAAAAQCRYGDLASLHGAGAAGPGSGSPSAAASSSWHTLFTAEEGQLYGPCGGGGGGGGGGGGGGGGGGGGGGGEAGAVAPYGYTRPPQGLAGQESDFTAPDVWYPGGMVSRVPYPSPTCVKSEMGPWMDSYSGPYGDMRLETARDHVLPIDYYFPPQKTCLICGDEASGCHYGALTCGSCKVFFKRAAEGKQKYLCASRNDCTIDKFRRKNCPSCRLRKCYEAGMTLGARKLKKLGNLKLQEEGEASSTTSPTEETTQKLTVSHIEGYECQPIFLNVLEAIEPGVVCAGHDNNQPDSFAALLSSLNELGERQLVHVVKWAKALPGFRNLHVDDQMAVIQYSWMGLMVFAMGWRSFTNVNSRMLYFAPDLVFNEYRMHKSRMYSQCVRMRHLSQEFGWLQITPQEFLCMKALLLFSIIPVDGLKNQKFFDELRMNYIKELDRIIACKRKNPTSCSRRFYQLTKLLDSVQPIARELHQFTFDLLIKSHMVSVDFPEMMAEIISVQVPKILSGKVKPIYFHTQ
Estrogen receptor (Homo sapiens), sequence (P03372 whole entry, looked up): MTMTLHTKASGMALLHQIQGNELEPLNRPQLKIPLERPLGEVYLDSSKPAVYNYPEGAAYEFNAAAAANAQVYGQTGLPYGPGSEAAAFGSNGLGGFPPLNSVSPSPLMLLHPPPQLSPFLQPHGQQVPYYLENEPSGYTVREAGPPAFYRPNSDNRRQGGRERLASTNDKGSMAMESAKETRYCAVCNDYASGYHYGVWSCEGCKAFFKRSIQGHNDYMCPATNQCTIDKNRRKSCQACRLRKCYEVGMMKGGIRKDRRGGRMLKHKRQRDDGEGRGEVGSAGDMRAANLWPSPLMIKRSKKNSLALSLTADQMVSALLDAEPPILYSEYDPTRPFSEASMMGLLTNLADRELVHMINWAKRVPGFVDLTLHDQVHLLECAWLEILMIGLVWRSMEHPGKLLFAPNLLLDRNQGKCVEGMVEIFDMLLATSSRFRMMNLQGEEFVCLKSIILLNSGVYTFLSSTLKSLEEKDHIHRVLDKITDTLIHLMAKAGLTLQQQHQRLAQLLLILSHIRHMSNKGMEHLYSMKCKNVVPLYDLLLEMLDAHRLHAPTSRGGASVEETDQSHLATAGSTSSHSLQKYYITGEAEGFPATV
Estrogen receptor beta (Homo sapiens), sequence (Q92731 whole entry, looked up): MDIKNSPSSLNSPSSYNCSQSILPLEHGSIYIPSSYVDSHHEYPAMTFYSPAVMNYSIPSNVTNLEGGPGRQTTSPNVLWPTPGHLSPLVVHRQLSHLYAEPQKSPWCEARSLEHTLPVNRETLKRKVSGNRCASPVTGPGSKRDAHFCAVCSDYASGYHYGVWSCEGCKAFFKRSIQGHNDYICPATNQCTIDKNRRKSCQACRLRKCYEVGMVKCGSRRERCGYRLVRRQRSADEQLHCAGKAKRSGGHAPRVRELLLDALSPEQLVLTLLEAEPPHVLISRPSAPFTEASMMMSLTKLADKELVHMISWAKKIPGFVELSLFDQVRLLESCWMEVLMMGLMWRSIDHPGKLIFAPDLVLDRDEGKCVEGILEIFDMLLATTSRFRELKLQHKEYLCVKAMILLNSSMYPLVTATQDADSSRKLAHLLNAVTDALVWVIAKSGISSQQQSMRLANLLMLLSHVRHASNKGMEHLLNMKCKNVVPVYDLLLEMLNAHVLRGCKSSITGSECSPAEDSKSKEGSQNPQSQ

Nc1cc(C(Cl)=C(Cl)Cl)c(S(N)(=O)=O)cc1S(N)(=O)=O
not listed: [8] | [9] | [10]
inactive: all other assays above

COc1ccc2cc(C=O)ccc2c1
not listed: [3]
inactive: all other assays above

Cc1c(F)cc2c(=O)c(C(=O)O)cn3c2c1CCC3C (stereo not given)
not listed: [3] | [8]
inactive: all other assays above

CC(C)CCCC(C)NCCC(C)C (stereo not given)
not listed: [3] | [8]
inactive: all other assays above

C=CCSCC1Nc2cc(Cl)c(S(N)(=O)=O)cc2S(=O)(=O)N1 (stereo not given)
inactive: [1] | [2] | [4] | [9] | [5] | [7]

CCCCC1CCCCC(=O)O1 (stereo not given)
not listed: [3] | [8] | [10]
inactive: all other assays above

C=CC(=O)OCCCCCC
inactive: [1] | [2] | [4] | [9] | [5] | [7]

c1ccc2cnncc2c1
not listed: [3] | [8] | [10]
inactive: all other assays above

CC(=O)NC(Cc1ccccc1)C(=O)O (stereo not given)
not listed: [3] | [8] | [10]
inactive: all other assays above

NC(=O)c1ncn([C@@H]2O[C@H](CO)[C@@H](O)[C@H]2O)c1N
not listed: [3] | [8] | [10]
inactive: all other assays above

COC(=O)CCCCCCCCC(=O)OC
not listed: [3] | [8] | [10]
inactive: all other assays above

C#CC(O)CCCCC (stereo not given)
inactive: [1] | [2] | [4] | [9] | [5] | [7]

Nc1ccc2cc(S(=O)(=O)O)ccc2c1
not listed: [3] | [8] | [10]
inactive: all other assays above

C=C(C)C1CC=C(C)C(O)C1 (stereo not given)
not listed: [3] | [8] | [10]
inactive: all other assays above

CCCCCCCCCCCCCCCCCC(=O)OCCCCCCCCCCCCCC(C)C
not listed: [3] | [8] | [10]
inactive: all other assays above

CCCCC=O
inactive: [1] | [2] | [4] | [9] | [5] | [7]

CC(C)COC(=O)c1ccccc1O
not listed: [3] | [8] | [10]
inactive: all other assays above

NCCNC(=O)c1ccc(Cl)cn1
not listed: [3] | [8] | [10]
inactive: all other assays above

NS(=O)(=O)c1cc2c(cc1Cl)NC(CSCc1ccccc1)=NS2(=O)=O
not listed: [3] | [8] | [10]
inactive: all other assays above

NC(=O)CCCCC1CCSS1 (stereo not given)
not listed: [3] | [8] | [10]
inactive: all other assays above

NC(=O)c1c(Cl)cccc1Cl
not listed: [3] | [8] | [10]
inactive: all other assays above

Cc1cc(C)cc(OCC2CNC(=O)O2)c1 (stereo not given)
not listed: [3] | [8] | [10]
inactive: all other assays above

O=C(O)c1ccccc1-c1ccc(C(F)(F)F)cc1
not listed: [3] | [8] | [10]
inactive: all other assays above

CCCCCN(CCCCC)C(=O)C(CCC(=O)O)NC(=O)c1ccc(Cl)c(Cl)c1 (stereo not given)
not listed: [3] | [8] | [9]
inactive: all other assays above

OCC(CO)(CO)COCC(CO)(CO)CO
not listed: [3] | [8] | [10]
inactive: all other assays above
